From PubChem BioAssay AID1159580 (chemical genetic matrix, 2015)
Screen size: about 5,500 compounds; about 2,000 (36%) were called active. Another 18% or so got no clear call; they are omitted. Cut-off read from the data, not from the text of the source: active = normalized growth mostly below about 0.91 (no sharp cut-off); inconclusive = no clear call, values can overlap the other calls; inactive = mostly above about 0.92. The list shows a part of the results.

Assay: chemical genetic growth profiling, strain panel (AID 1159580);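 note: tested at 20 µM; growth read once vehicle control cultures reached saturation at 30 °C; 1 = growth at the plate median or of vehicle wells; lower values mean less growth of the strain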
Conditions: S. cerevisiae deletion strains, growth OD

Measured: normalized growth

Cc1cccc(C(=O)NCN2CCN(c3ccccc3C#N)CC2)c1
inactive: locus YAL040C, strain CLN3, active compounds read low 0.963 | locus YCL061C, strain MRC1 (second series), active compounds read low 0.978 | locus YDR150W, strain NUM1, active compounds read low 0.987 | locus YDR363W, strain ESC2, active compounds read low 0.975 | locus YER002W, strain NOP16, active compounds read low 0.974 | locus YGR229C, strain SMI1, active compounds read low 0.942 | locus YJR075W, strain HOC1, active compounds read low 0.978 | locus YMR307W, strain GAS1, active compounds read low 1.01 | locus YNL175C, strain NOP13, active compounds read low 0.979 | locus YNL197C, strain WHI3, active compounds read low 0.976 | locus YNL224C, strain SQS1, active compounds read low 0.993 | locus YOR083W, strain WHI5 (second series), active compounds read low 0.982 | locus YPL241C, strain CIN2, active compounds read low 0.982

FC(F)(F)c1cccc(NC(=S)Nc2csc(C(F)(F)F)c2-c2ccccc2)c1
inactive: locus YAR019C, strain CDC15, active compounds read low 0.968 | locus YBL105C, strain PKC1, active compounds read low 0.998 | locus YBR135W, strain CKS1, active compounds read low 0.995 | locus YBR136W, strain MEC1, active compounds read low 0.97 | locus YBR160W, strain CDC28, active compounds read low 0.988 | locus YDL017W, strain CDC7, active compounds read low 0.998 | locus YDL028C, strain MPS1, active compounds read low 0.992 | locus YDL101C, strain DUN1, active compounds read low 0.983 | locus YDL108W, strain KIN28, active compounds read low 0.993 | locus YDL132W, strain cdc53, active compounds read low 0.98 | locus YDL214C, strain PRR2, active compounds read low 0.944 | locus YDR052C, strain DBF4, active compounds read low 0.987 | locus YDR054C, strain cdc34, active compounds read low 0.97 | locus YDR226W, strain ADK1, active compounds read low 0.988 | locus YDR477W, strain SNF1, active compounds read low 0.991 | locus YER123W, strain YCK3, active compounds read low 0.991 | locus YER133W, strain GLC7, active compounds read low 0.964 | locus YFL009W, strain cdc4, active compounds read low 0.977 | locus YFL029C, strain CAK1, active compounds read low 0.954 | locus YFR003C, strain YPI1, active compounds read low 0.997 | locus YFR019W, strain FAB1, active compounds read low 0.984 | locus YFR028C, strain CDC14, active compounds read low 0.976 | locus YGR040W, strain KSS1, active compounds read low 0.981 | locus YGR052W, strain FMP48, active compounds read low 1.03 | locus YGR092W, strain DBF2, active compounds read low 0.951 | locus YHR079C, strain IRE1, active compounds read low 0.958 | locus YHR082C, strain KSP1, active compounds read low 1 | locus YHR205W, strain SCH9, active compounds read low 0.973 | locus YIL147C, strain SLN1, active compounds read low 0.984 | locus YJL095W, strain BCK1, active compounds read low 0.959 | locus YJL128C, strain PBS2, active compounds read low 0.973 | locus YJL157C, strain FAR1, active compounds read low 0.964 | locus YJR016C, strain ILV3, active compounds read low 0.984 | locus YJR066W, strain TOR1 (second series), active compounds read low 0.934 | locus YJR066W, strain TOR1, active compounds read low 0.983 | locus YKL048C, strain ELM1, active compounds read low 0.997 | locus YKL067W, strain YNK1, active compounds read low 0.963 | locus YKL101W, strain HSL1, active compounds read low 0.952 | locus YKL193C, strain SDS22, active compounds read low 0.985 | locus YKL203C, strain TOR2, active compounds read low 1.03 | locus YLR113W, strain HOG1, active compounds read low 0.892 | locus YLR133W, strain CKI1, active compounds read low 0.96 | locus YLR403W, strain SFP1, active compounds read low 0.989 | locus YML070W, strain DAK1, active compounds read low 0.965 | locus YMR001C, strain CDC5, active compounds read low 0.993 | locus YMR205C, strain PFK2 (second series), active compounds read low 0.96 | locus YMR277W, strain FCP1, active compounds read low 0.987 | locus YNL006W, strain LST8, active compounds read low 0.988 | locus YNL020C, strain ARK1, active compounds read low 0.964 | locus YNL161W, strain CBK1, active compounds read low 0.988 | locus YNL183C, strain NPR1, active compounds read low 0.976 | locus YNL207W, strain RIO2, active compounds read low 0.973 | locus YNL222W, strain SSU72, active compounds read low 0.991 | locus YNL307C, strain MCK1 (second series), active compounds read low 0.938 | locus YOL078W, strain AVO1, active compounds read low 0.986 | locus YOL136C, strain PFK27, active compounds read low 0.953 | locus YOR061W, strain CKA2, active compounds read low 0.945 | locus YOR119C, strain RIO1, active compounds read low 0.978 | locus YOR231W, strain MKK1, active compounds read low 0.957 | locus YOR329C, strain SCD5, active compounds read low 0.991 | locus YPL031C, strain PHO85, active compounds read low 0.976 | locus YPL153C, strain RAD53, active compounds read low 0.976 | locus YPL204W, strain HRR25, active compounds read low 0.955 | locus YPL209C, strain IPL1, active compounds read low 0.997 | locus YPL256C, strain CLN2, active compounds read low 0.934 | locus YPR025C, strain CCL1, active compounds read low 0.992 | locus YPR106W, strain ISR1, active compounds read low 0.984 | locus YPR111W, strain DBF20, active compounds read low 0.981 | strain NNK1, active compounds read low 0.991 | strain TSCII, active compounds read low 0.968
active: locus YHR030C, strain SLT2, active compounds read low 0.848
